Among the data in PubChem BioAssay (EPA / NIEHS) are outcome and AC50 values, retold here.

Molecules are shown by their SMILES. Inconclusive results are not listed. Calls of active or inactive are those of the source. Rule for the calls, unless noted: active = hit-call score of the fitted dose curve at least 0.9, where 1 is the maximum; inactive = score below 0.9.

The target of assay [1] is Retinoic acid receptor RXR-alpha (Homo sapiens) (UniProt P19793). As to the kind of experiment: ATG_RXRa_TRANS: Attagene TRANS-FACTORIAL HepG2 Assay for human Retinoid X Receptor alpha (RXRa) (AID 2283012; active = hit-call score of the fitted dose curve at least 0.9, where 1 is the maximum). In outline: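 HepG2 cells transiently transfected with GAL4-UAS reporter units and chimeric RXRa-Gal4 protein, treated 24 h. Reporter mRNA measured by RT-PCR, fluorescent labelling, HpaI digestion and capillary electrophoresis. Induction fitted against DMSO.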

The target in assay [2] is human Retinoid X Receptor beta (RXRb), RXRB (gene 6257) (UniProt P28702). As to the kind of experiment: ATG_RXRb_TRANS: Attagene TRANS-FACTORIAL HepG2 Assay for human Retinoid X Receptor beta (RXRb) (AID 2283013; active = hit-call score of the fitted dose curve at least 0.9, where 1 is the maximum). A digest of the protocol: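 HepG2 cells were transiently transfected with multiplexed GAL4-UAS reporters and a chimeric RXRb-Gal4 construct, then exposed for 24 h. Reporter mRNA was quantified by RT-PCR, FAM labeling, HpaI digestion and capillary electrophoresis; gain of signal was scored against DMSO.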

The target of assay [3] is human Thyroid Receptor alpha (THRa1), THRA (gene 7067) (UniProt P10827). Kind of assay: ATG_THRa1_TRANS: Attagene TRANS-FACTORIAL HepG2 Assay for human Thyroid Receptor alpha (THRa1) (AID 2283014; active = hit-call score of the fitted dose curve at least 0.9, where 1 is the maximum). In outline: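 Measured here is mRNA from a GAL4-UAS reporter in transfected HepG2 cells carrying a Gal4-fused receptor, 24 h post-dose. DMSO served as negative control and baseline.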

Read-out in assay [4]: E-selectin (Homo sapiens) (UniProt P16581)
As to the kind of experiment: BSK_3C_Eselectin: BioMAP Diversity Plus: 3C Assay for Eselectin Biomarker Activity (AID 2283015). To be noted: primary human endothelial cells (HUVEC); actives raise or lower the signal. In outline:
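Endpoint derived by bidirectional fitting against DMSO vehicle; signal is ELISA-detected E-selectin from primary HUVEC at 24 h post-dosing, with parallel SRB staining (0.1% SRB, 560 nm) flagging cytotoxicity.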

Read-out in assay [5]: Interleukin-1 alpha (IL1a), IL1A (gene 3552)
As to the kind of experiment: BSK_BE3C_IL1a: BioMAP Diversity Plus: BE3C Assay for Interleukin-1 alpha (IL1a) Biomarker Activity (AID 2283016). Particulars: primary human bronchial epithelial cells; actives raise or lower the signal. A digest of the protocol:
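Human primary bronchial epithelial cells, 24 h chemical exposure; IL-1a quantified by ELISA, fitted bidirectionally against DMSO. Cytotoxicity assessed in parallel by SRB total-protein staining at the time of measurement.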

Read-out in assay [6]: Monocyte Chemoattractant Protein-1 (MCP1), CCL2 (gene 6347)
Kind of assay: BSK_3C_MCP1: BioMAP Diversity Plus: 3C Assay for Monocyte Chemoattractant Protein-1 (MCP1) Biomarker Activity (AID 2283017). To be noted: primary human endothelial cells (HUVEC); actives raise or lower the signal. In outline:
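Using human vascular primary endothelium, researchers measured MCP-1 by ELISA 24 h after treatment, with DMSO serving as negative control for bidirectional fitting.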

Read-out in assay [7]: Human Leukocyte Antigen - DR isotype (HLADR), HLA-DRA (gene 3122)
As to the kind of experiment: BSK_3C_HLADR: BioMAP Diversity Plus: 3C Assay for Human Leukocyte Antigen - DR isotype (HLADR) Biomarker Activity (AID 2283019).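 For outcome: ELISA of cell-surface HLA-DR on HUVEC 24 h after dosing.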 To be noted: primary human endothelial cells (HUVEC); actives raise or lower the signal. A digest of the protocol: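 Compound added to primary HUVEC cultures, 24 h incubation, then HLA-DR determined by ELISA; endpoint derived by bidirectional fitting relative to DMSO negative control.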

Read-out in assay [8]: Interleukin-8 (IL8), CXCL8 (gene 3576)
As to the kind of experiment: BSK_3C_IL8: BioMAP Diversity Plus: 3C Assay for Interleukin-8 (IL8) Biomarker Activity (AID 2283020). Particulars: primary human endothelial cells (HUVEC); actives raise or lower the signal. In outline: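 Primary human umbilical vein endothelial cells were dosed for 24 h. IL-8 was quantified by ELISA and fitted bidirectionally against DMSO. Cytotoxicity was assessed in parallel cultures by SRB staining at 560 nm.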

Read-out in assay [9]: Monokine induced gamma interferon (MIG), CXCL9 (gene 4283)
Kind of assay: BSK_3C_MIG: BioMAP Diversity Plus: 3C Assay for Monokine induced gamma interferon (MIG) Biomarker Activity (AID 2283021). Particulars: primary human endothelial cells (HUVEC); actives raise or lower the signal. In outline: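 HUVEC primary endothelial cultures dosed with chemical; MIG quantified by ELISA at 24 h. Data fitted bidirectionally against DMSO control, with parallel SRB total-protein staining for cytotoxicity.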

Read-out in assay [10]: Matrix Metallopeptidase 1 (MMP1), MMP1 (gene 4312)
Kind of assay: BSK_BE3C_MMP1: BioMAP Diversity Plus: BE3C Assay for Matrix Metallopeptidase 1 (MMP1) Biomarker Activity (AID 2283024). Particulars: primary human bronchial epithelial cells; actives raise or lower the signal. A digest of the protocol:
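Human primary bronchial epithelial cells (BE3C system) dosed for 24 h; MMP-1 quantified by ELISA. Bidirectional fit against DMSO; cytotoxicity tracked in parallel cultures by SRB total-protein staining.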

Assay [11] is described as follows: BSK_3C_Vis: BioMAP Diversity Plus: 3C Assay for Morphology Visualization (AID 2283025).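 For AC50: light microscopy image of cell morphology used as background control.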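 Note: fitted both ways so gain or loss versus DMSO counts.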 To be noted: primary human endothelial cells (HUVEC). In outline: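 Human umbilical vein endothelial cell morphology was inspected by light microscopy 24 h after chemical dosing; scored bidirectionally relative to DMSO.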
Read-out in assay [12]: Pselectin, SELP (gene 6403)
Kind of assay: BSK_4H_Pselectin: BioMAP Diversity Plus: 4H Assay for Pselectin Biomarker Activity (AID 2283026). Particulars: primary human endothelial cells (HUVEC); actives raise or lower the signal. In outline:
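Primary human umbilical vein endothelial cells were treated 24 h, and cell-surface P-selectin was then quantified by ELISA. Bidirectional fit versus DMSO; cytotoxicity checked in parallel cultures by SRB total-protein staining.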

Assay [13] is described as follows: BSK_4H_SRB: Viability Assessment in the BioMAP Diversity Plus: 4H Assay (AID 2283027).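 For AC50: curves fitted both ways versus DMSO so AC50 may be loss or gain.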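 Note: cells exposed to compound for 24 h before staining.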 Particulars: primary human endothelial cells (HUVEC). In outline: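 Human umbilical vein endothelial cells were dosed with chemical and, after 24 h, fixed with 10% TCA, stained with 0.1% sulforhodamine B, and read at 560 nm to give total protein as a cytotoxicity measure. Bidirectional fitting relative to DMSO control.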

Assay [14] can be described thus: BSK_BE3C_SRB: Viability Assessment in the BioMAP Diversity Plus: BE3C Assay (AID 2283028). To be noted: primary human bronchial epithelial cells. A digest of the protocol:
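SRB total-protein staining (0.1%, after TCA fixation) of chemically dosed human bronchial epithelial primary cells at 24 h; DMSO serves as the negative control for bidirectional curve fitting.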

Read-out in assay [15]: Thrombomodulin, THBD (gene 7056)
As to the kind of experiment: BSK_3C_Thrombomodulin: BioMAP Diversity Plus: 3C Assay for Thrombomodulin Biomarker Activity (AID 2283029). Particulars: primary human endothelial cells (HUVEC); actives raise or lower the signal. In outline:
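Human umbilical vein endothelial cells were exposed to chemicals for 24 h; cell-surface thrombomodulin quantified by ELISA, with bidirectional fitting against DMSO baseline.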

Assay [16] has as its target human Vitamin D Receptor (VDR), VDR (gene 7421) (UniProt P11473). Kind of assay: ATG_VDR_TRANS: Attagene TRANS-FACTORIAL HepG2 Assay for human Vitamin D Receptor (VDR) (AID 2283022; active = hit-call score of the fitted dose curve at least 0.9, where 1 is the maximum). In outline:
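Multiplexed TRANS reporter in HepG2; 24 h treatment; reporter mRNA by RT-PCR plus capillary electrophoresis; upregulation scored relative to DMSO.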

Read-out in assay [17]: Monocyte Chemoattractant Protein-1 (MCP1), CCL2 (gene 6347)
As to the kind of experiment: BSK_4H_MCP1: BioMAP Diversity Plus: 4H Assay for Monocyte Chemoattractant Protein-1 (MCP1) Biomarker Activity (AID 2283018). Particulars: primary human endothelial cells (HUVEC); actives raise or lower the signal. In outline: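 Human umbilical vein endothelial cells (4H system) exposed to chemicals for 24 h in 96-well format. MCP-1 measured by ELISA; bidirectional fitting against DMSO, with SRB total-protein staining in parallel cultures for cytotoxicity.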

A short description of assay [18]: BSK_3C_SRB: Viability Assessment in the BioMAP Diversity Plus: 3C Assay (AID 2283023).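 Note: cells read 24 h after compound dosing; fitted both ways against DMSO so a hit may be signal rise or drop.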 Particulars: primary human endothelial cells (HUVEC). A digest of the protocol:
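Overt cytotoxicity is gauged in parallel confluent HUVEC cultures by SRB total-protein staining at the time of biomarker measurement, 24 h after dosing. Gain or loss of signal is fitted versus DMSO.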

human Vitamin D Receptor (VDR), VDR (gene 7421), sequence (P11473 whole entry, looked up): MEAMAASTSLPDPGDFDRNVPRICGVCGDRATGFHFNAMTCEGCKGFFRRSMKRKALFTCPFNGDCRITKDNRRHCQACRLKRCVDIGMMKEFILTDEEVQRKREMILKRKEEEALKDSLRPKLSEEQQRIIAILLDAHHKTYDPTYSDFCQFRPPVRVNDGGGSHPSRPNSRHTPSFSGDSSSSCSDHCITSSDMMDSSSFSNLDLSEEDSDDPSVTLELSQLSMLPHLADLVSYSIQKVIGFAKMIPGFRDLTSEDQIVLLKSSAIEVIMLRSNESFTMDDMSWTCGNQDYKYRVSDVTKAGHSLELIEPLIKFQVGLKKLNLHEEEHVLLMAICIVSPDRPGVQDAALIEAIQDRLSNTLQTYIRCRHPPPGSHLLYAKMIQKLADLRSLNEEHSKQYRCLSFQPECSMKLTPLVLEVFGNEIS
Retinoic acid receptor RXR-alpha (Homo sapiens), sequence (P19793 whole entry, looked up, the tested form may be a part): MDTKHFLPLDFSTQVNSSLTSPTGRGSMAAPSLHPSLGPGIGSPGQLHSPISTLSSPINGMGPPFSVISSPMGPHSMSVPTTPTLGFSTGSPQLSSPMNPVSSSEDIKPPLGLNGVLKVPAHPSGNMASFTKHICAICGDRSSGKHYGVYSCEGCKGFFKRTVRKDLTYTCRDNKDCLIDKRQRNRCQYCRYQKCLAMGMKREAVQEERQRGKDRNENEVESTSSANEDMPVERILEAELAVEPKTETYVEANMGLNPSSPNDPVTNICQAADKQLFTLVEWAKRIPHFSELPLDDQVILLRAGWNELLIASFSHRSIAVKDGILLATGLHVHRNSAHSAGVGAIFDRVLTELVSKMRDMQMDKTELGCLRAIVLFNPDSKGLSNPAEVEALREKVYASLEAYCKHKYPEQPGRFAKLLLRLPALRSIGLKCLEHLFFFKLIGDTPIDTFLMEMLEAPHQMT
human Retinoid X Receptor beta (RXRb), RXRB (gene 6257), sequence (P28702 whole entry, looked up, the tested form may be a part): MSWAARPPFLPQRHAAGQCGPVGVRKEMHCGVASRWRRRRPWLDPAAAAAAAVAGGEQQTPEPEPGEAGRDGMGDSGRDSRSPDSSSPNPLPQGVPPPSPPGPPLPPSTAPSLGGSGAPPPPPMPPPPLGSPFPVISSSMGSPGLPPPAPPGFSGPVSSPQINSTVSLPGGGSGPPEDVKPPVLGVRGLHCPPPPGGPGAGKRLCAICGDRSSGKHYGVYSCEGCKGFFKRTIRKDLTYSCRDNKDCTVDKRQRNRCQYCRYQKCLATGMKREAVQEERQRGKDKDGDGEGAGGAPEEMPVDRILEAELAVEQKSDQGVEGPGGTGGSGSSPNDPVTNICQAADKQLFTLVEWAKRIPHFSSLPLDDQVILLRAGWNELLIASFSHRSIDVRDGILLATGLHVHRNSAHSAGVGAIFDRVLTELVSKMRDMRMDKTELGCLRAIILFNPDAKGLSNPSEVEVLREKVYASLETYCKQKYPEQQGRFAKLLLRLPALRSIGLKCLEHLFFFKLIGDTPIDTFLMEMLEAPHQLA
human Thyroid Receptor alpha (THRa1), THRA (gene 7067), sequence (P10827 whole entry, looked up, the tested form may be a part): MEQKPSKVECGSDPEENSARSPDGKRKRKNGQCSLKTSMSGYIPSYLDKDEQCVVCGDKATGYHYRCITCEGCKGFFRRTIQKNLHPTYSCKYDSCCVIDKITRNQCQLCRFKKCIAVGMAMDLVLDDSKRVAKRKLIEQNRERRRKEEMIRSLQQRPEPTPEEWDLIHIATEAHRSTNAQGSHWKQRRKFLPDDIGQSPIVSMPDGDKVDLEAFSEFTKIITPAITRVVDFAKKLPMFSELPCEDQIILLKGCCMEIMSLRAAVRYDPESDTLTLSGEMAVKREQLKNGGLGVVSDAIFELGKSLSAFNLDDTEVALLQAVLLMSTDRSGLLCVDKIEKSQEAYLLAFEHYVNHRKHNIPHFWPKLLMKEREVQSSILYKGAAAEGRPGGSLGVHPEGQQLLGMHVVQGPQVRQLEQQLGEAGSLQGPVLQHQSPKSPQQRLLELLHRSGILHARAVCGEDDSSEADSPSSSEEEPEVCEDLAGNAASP
E-selectin (Homo sapiens), sequence (P16581 whole entry, looked up): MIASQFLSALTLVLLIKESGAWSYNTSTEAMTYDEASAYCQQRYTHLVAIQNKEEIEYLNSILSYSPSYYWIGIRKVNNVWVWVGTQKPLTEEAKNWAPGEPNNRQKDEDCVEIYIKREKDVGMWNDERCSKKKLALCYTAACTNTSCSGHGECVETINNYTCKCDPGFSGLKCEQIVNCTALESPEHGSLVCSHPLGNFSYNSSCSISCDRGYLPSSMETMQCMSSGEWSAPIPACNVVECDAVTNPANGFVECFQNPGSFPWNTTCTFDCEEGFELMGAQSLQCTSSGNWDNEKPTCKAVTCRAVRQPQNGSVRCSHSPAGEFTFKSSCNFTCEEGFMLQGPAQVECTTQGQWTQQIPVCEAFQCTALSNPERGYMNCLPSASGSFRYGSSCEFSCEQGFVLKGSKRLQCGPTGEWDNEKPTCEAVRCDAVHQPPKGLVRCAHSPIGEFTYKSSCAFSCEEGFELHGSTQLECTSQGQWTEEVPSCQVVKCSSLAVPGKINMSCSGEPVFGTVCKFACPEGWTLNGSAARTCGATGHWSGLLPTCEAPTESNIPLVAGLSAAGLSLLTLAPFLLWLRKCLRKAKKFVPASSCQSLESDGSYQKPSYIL

Turning to `c1ccc2c(c1)Nc1ccccc1S2`, the outcome in assay [1], in assay [3], in assay [4], in assay [5], in [6] and in [7] was inactive. Besides, the result in assay [8], in assay [9], in assay [10], in [11], in assay [12] and in [13] was inactive. Further, the outcome in [14] and in assay [15] was inactive. In addition, in assay [2], the AC50 was 3.98 µM (active).

Turning to `Clc1ccc(Oc2ccccc2)cc1`, the compound was called inactive in assay [1], in assay [3] and in assay [16]. The AC50 in [2] is 100 µM (active).

Regarding `CCOS(=O)(=O)OCC`, the compound was called inactive in assay [3], in assay [4], in assay [5], in [6], in assay [17] and in assay [7]. The outcome in [8], in assay [9], in assay [18], in assay [10], in assay [11] and in assay [12] was inactive. Moreover, the result in assay [13], in [14] and in assay [15] was inactive.

In the case of `CCOP(=S)(NC(C)C)Oc1ccccc1C(=O)OC(C)C` (configuration not stated), the call in assay [1], in assay [5], in [6], in assay [7], in [8] and in assay [9] was inactive. Besides, the compound was called inactive in [16], in assay [18], in assay [10], in [11], in assay [12] and in [13]. Besides, the result in assay [14] and in assay [15] was inactive. In addition, the results for the AC50 in [2] and in assay [4] were 13.3 µM (active) and 20 µM (active), respectively.

With `CCCCN(CCCC)SN(C)C(=O)Oc1cccc2c1OC(C)(C)C2`, the compound was called inactive in assay [1], in assay [5], in assay [9], in [10], in assay [14] and in assay [15]. For the same compound, the AC50 in assay [2] is 68.3 µM (active); in assay [4], 22.9 µM (active); in assay [6] it was 30.6 µM (active); in assay [7], 29.8 µM (active); in assay [8], 36.4 µM (active); in [18], 29.5 µM (active). In addition, the AC50 was 37.5 µM (active) in assay [11], 20.2 µM (active) in assay [12] and 27.2 µM (active) in [13].

As for `O=S(=O)(c1ccc(O)cc1)c1ccc(O)cc1`, the result in assay [1], in [3] and in [16] was inactive.

In the case of `CCN(CC)c1ccccc1`, the outcome in assay [2], in assay [4], in assay [5], in assay [6], in [7] and in assay [8] was inactive. In addition, the result in [9], in [16], in assay [18], in assay [10], in assay [11] and in [12] was inactive. Also, the result in [13], in assay [14] and in [15] was inactive.

For `CC(C)(C)OOC(C)(C)C`, the compound was called inactive in [1], in assay [3], in [4], in assay [5], in assay [6] and in assay [7]. In addition, the result in [8], in [9], in [18], in [10], in [11] and in assay [12] was inactive. The outcome in assay [13], in assay [14] and in assay [15] was inactive.

On to `O=C(O)C(F)(F)OC(F)(F)C(F)(F)OC(F)(F)C(=O)O`, for which the result in assay [2], in assay [4], in assay [5], in assay [6], in assay [7] and in assay [8] was inactive. Besides, the outcome in assay [9], in assay [16], in assay [18], in [10], in assay [12] and in assay [13] was inactive. For the same compound, the result in assay [14] and in assay [15] was inactive.

As usually defined, the AC50 is the concentration at which the activity in the assay is half-maximal.
